# Assay outcomes (PubChem BioAssay)
# ClpP mod: qHTS Assay for Activators of ClpP. ATP-dependent Clp protease proteolytic subunit (Bacillus subtilis (strain 168)), P80244. purified B. subtilis ClpP, FRET peptide cleavage, 20 min. Potency, µM (top dose mostly 57.5 µM), for the others: at the top dose activity change, negative = active. 1.9% of 340,000 active. AID 651965, 2013; active means well fitted falling curve with a large enough effect; inconclusive means small, poorly fitted or top-dose-only effect; inactive means no such curve, though single readings can be large or run the other way; further: potency means the concentration at half of the fitted maximal effect; the source files actives as falling curves though it sought activators and does not explain the sign; nearly all actives have a fitted effect of over 65% in size
# Target sequence (P80244 whole entry, looked up): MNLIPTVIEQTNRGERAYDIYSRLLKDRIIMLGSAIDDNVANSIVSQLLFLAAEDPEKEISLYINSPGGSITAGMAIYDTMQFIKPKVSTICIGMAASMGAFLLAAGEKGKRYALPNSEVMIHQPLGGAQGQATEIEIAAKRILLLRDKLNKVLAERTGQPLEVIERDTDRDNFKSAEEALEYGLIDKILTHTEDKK
#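 Purified B. subtilis ClpP, 10 microg/mL final in Tris/HCl pH8 with KCl, BSA, glycerol and Tween-20, cleaved an Abz/nitrotyrosine-quenched decapeptide. Fluorescence (ex 320, em 430) was read at 0 and 20 min at room temperature. Delta was normalized to 5.8 microM ADEP and DMSO/no-enzyme controls.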
# Integrin act MD: qHTS for Activators of Integrin-Mediated Alleviation for Muscular Dystrophy; alpha7betagal myoblasts, beta-gal FDG fluorescence, 48 h; Potency, µM (top dose mostly 38.3 µM), without a hit: at the highest dose activation, usual class: activators; 0.064% of 350,000 active; AID 624291, 2012;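 further: potency means the concentration at half of the fitted maximal effect; 100% = response of the positive control SU9516; nearly all actives have a fitted effect of over 60% in size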
#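 alpha7betagal+/- myoblasts (passage 13, 250/well) treated 48 h at 37C with compounds at 1:260 dilution of DMSO stock. Lysed, then beta-galactosidase activity read as FDG fluorescence (ex 480/em 540) after 30 min, with pre-read for autofluorescence.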
# CBFb RUNX1 block: qHTS Assay for Compounds Blocking the Interaction Between CBF-beta and RUNX1 for the Treatment of Acute Myeloid Leukemia; AlphaScreen CBFb-His/RUNX1-biotin binding, biochemical; 230,000 tested, under 10 active; Runt-related transcription factor 1 (Homo sapiens) + Core-binding factor subunit beta …; Potency, µM (series often up to 59.8 µM), without a hit: at the highest dose activity, negative = inhibition, usual class: inhibitors; further: % of control where 0% means no effect
#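 Proteins preincubated together for 20 min at RT before compound addition; 15 min later, nickel and streptavidin beads were added and left 90 min prior to AlphaScreen measurement.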
# Anesthetic bind: qHTS Assay for Identification of Novel General Anesthetics; Ferritin light chain (Equus caballus), P02791; 0.074% of 350,000 active; Potency, µM (series often up to 77.5 µM), without a hit: at the top dose activity change, negative = displacement, actives largely listed as inhibitors; apoferritin/1-aminoanthracene competitive binding, fluorescence; further: potency means the concentration at half of the fitted maximal effect; on the % scale 0 is the no-effect control and ±100 the full control effect; nearly all actives have a fitted effect of over 20% in size
# Target sequence (P02791 2-175 limits assumed): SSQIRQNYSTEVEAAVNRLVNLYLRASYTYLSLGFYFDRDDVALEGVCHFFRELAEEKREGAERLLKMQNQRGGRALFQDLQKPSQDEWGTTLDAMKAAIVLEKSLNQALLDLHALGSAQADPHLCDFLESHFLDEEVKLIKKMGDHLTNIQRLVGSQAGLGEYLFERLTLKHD
#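 10 uM apoferritin + 50% sat. 1-AMA, PBS; cpd 10 min RT; Ex380/Em535 endpoint; normalized to free probe vs complex; 4-param Hill fit; propofol titration as pos. ctrl.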
# N370S GC mod: qHTS Assay for Inhibitors and Activators of N370S glucocerebrosidase as a Potential Chaperone Treatment of Gaucher Disease; Lysosomal acid glucosylceramidase (Homo sapiens), P04062; N370S GC spleen homogenate, 4MU-glucoside fluorescence; Potency, µM (top dose mostly 59.4 µM), inactives show at the top dose activity change, negative = inhibition, actives largely listed as inhibitors; 0.092% of 330,000 active; AID 2101, 2009;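 further: potency means the concentration at half of the fitted maximal effect; 0% = full enzyme activity and -100% = no enzyme basal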
# GRP78 ERSR act: qHTS for Inducers of the Endoplasmic Reticulum Stress Response (ERSR) in Human Glioma: qHTS | U87-MG GRP78 promoter luciferase reporter, 16 h | Potency, µM, for the others: top-dose activation, most hits filed as activators | AID 602332, 2012 | 0.02% of 420,000 active; further: potency means the concentration at half of the fitted maximal effect; series mostly up to about 76 µM; % of control where 0% means no effect; nearly all actives have a fitted effect of over 35% in size
#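 ERSR induction read as luciferase luminescence (Bright-Glo, 10 min at room temperature) in stably transfected human U87-MG glioma cells exposed to compounds for 16 h, using GRP78 as sensor.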
# * hit, by the source's call; ? = inconclusive; . = not tested or not shown; ! = not active in a repeat; [ ] = another dose, or the depositor's remark. The full list was thinned out, with hits kept by preference. Unless noted, the call rests on the fitted dose curve; in most records, active means well fitted curve in the direction sought with a large enough effect; inconclusive means small, poorly fitted or top-dose-only effect, or another doubt; inactive means no such curve, though single readings can be large; an effect the other way counts as inactive or inconclusive.
SMILES,ClpP mod,Integrin act MD,CBFb RUNX1 block,Anesthetic bind,N370S GC mod,GRP78 ERSR act
CCOc1ccc(NC(=O)Cn2c(=O)n(Cc3nc(-c4ccccc4)no3)c(=O)c3cc4c(cc32)OCO4)cc1,25µM*,.,.,-2%,.,-4%
COc1ccc2[nH]c3c(N4CCN(Cc5ccc6c(c5)OCO6)CC4)ncnc3c2c1,?,-52%,-5%,153%,-2%,-12%
CC(=O)N=c1sc2nc3ccccc3nc2n1N(C(C)=O)C(C)=O,28µM*,23%,0%,-2%,-10%,-2%
CCOc1cccc(C(=O)NC2CCCCC2)c1,0%,19%,11%,-3%,5%,9%
O=C(CN1c2ccccc2Sc2ccccc21)NNC(=S)Nc1ccc(Cl)cc1,25µM*,-24%,-27%,-1%,1%,-3%
CC1CCCC(NC(=O)COC(=O)CCC(=O)c2ccc(F)cc2)C1C (stereo not drawn),2.5µM*,27%,.,.,.,-2%
CC(C)CC(=O)Nc1nc(-c2ccc(S(=O)(=O)N3CCOCC3)cc2)cs1,32µM*,0%,.,-9%,-6%,-5%
NCCOc1ccc(C23CC4CC(CC(C4)C2)C3)cc1,0%,-68%,4%,11µM*,-25%,-15%
N#Cc1ccccc1COC(=O)CCN=C1NS(=O)(=O)c2ccccc21,.,?,.,.,.,-3%
C=C1/C(=C\C=C2/CCC[C@@]3(C)[C@@H]([C@H](C)OCCC(C)(C)O)CC[C@@H]23)C[C@@H](O)C[C@@H]1O,.,.,.,.,.,-4%
CCN(C(=O)CCS(=O)(=O)c1cc2c(cc1C)NC(=O)CO2)c1cccc(C)c1,2%,.,.,-2%,.,-2%
O=C(c1ccccc1)c1ccc(OCCCN2CCCC2)cc1,-2%,24%,-9%,-11%,-17%,1%
CNC(=O)c1c(NC(=O)c2ccco2)sc2c1CCC2,-3%,-9%,.,-10%,?,-3%
CN1CCCN(C(=O)[C@@H]2C[C@@H](Sc3nc4ccccc4[nH]3)CN2Cc2ccc(OC(F)(F)F)cc2)CC1,.,.,.,.,.,-2%
COc1ccc(/C=C/c2ccnc3ccccc23)cc1,-12%,.,.,.,.,5%
Clc1ccc2oc(-c3ccccc3)nc2c1,-14%,14%,8%,-18%,2%,0%
COc1ccc(-c2noc(-c3ccc(Cl)cc3[N+](=O)[O-])n2)cc1OC,28µM*,?,-6%,4%,11%,0%
CCCn1c(=NC(=O)c2ccco2)c(C(=O)OCC)cc2c(=O)n3ccccc3nc21,18µM*,-13%,-4%,128%,11%,-3%
Cc1ccc(S(=O)(=O)Nc2ccccc2C(=O)Nc2nc(-c3ccc(F)cc3)cs2)cc1,16µM*,-58%,-9%,-12%,-7%,-4%
O=C(NCCc1nnc2n1CCN(Cc1c(F)cccc1F)CC2)c1ccc(F)cc1,.,.,.,.,.,-1%
C#CCOCCOCCOCCNc1nc(N2CCN(C(=O)CCCCCCCCCCNC(=O)Cn3cc(CCCCCN)nn3)CC2)nc(N2CCN(C(=O)CCCCCCCCCCNC(=O)[C@H]([C@@H](C)CC)n3cc(CCCCN=C(N)N)nn3)CC2)n1,2%,-24%,.,.,18µM*,-12%
O=C(c1ccccc1)c1nc[nH]c1C(=O)Nc1ccccn1,28µM*,14%,10%,-23%,-13%,-2%
COC(=O)c1[nH]c2ccc(C)cc2c1NC(=O)CN1CCC(C)CC1,28µM*,16%,-4%,2%,3%,-6%
CCC(COC)NC(=O)c1cnn(-c2ncc3c(n2)-c2ccccc2CC3)c1C (stereo not drawn),.,.,.,.,.,-1%
COc1ccc2[nH]c(=O)c(CN(Cc3ccco3)Cc3nnnn3Cc3ccccc3)cc2c1,25µM*,-44%,2%,81%,9%,0%
SMILES,ClpP mod,Integrin act MD,CBFb RUNX1 block,Anesthetic bind,N370S GC mod,GRP78 ERSR act
COc1ccc(CN2CC[C@H]3C=CC[C@@H](C(=O)NCc4cccnc4)[C@H]3C2=O)cc1OC,-3%,.,.,.,.,-1%
CCNC(=O)N1CCN(/[N+]([O-])=N/Oc2ccc([N+](=O)[O-])cc2[N+](=O)[O-])CC1,.,.,.,.,.,-12%
CCCCC(=O)Nc1c(O)c2ccccc2[nH]c1=O,?,-14%,-6%,37%,3%,-5%
COc1ccc(-c2ccc([C@H]3[C@H]4C=CC[C@@H](C)[C@@H]4C(=O)N3Cc3ccccc3)c(F)c2)cc1C,25µM*,24%,2%,5%,6%,-5%
Cc1cc(C)c2ccc3c(C)c(C)nc3c2[nH]1,.,-66%,-2%,-2%,7.1µM*,2%
COc1ccc(Cc2nnc(NC(=O)Cc3cccs3)s2)cc1OC,28µM*,-20%,?,-19%,23%,-9%
COCc1cc(C)nc(N2CCN(Cc3ccccc3)CC2)c1C#N,-20%,8%,7%,-14%,4%,-5%
COCCn1c(=NC(=O)c2ccco2)sc2cc(C(=O)OC)ccc21,-7%,7%,-3%,-2%,1%,1%
CCc1nc(SCC(=O)N2CCc3cc(OC)c(OC)cc3C2)c(C#N)cc1C,32µM*,-21%,.,.,.,-3%
O=C(CN1C(=O)c2cccc3cccc1c23)NCC1CCCO1 (stereo not drawn),25µM*,35%,5%,95%,-5%,2%
CC12CCC(C)(c3nc4ccccc4nc31)C2(C)C,.,-18%,3%,-16%,5%,3%
COc1ccc2cc(C(=O)N3CCN(Cc4ccc5c(c4)OCO5)CC3)[nH]c2c1,-6%,-45%,.,-6%,-7%,-1%
CCCCCCCCCCCCCCCC(=O)O[C@@H]1CC(C)=C(\C=C/C(C)=C\C=C/C(C)=C\C=C\C=C(C)\C=C\C=C(C)\C=C\C2=C(C)C[C@@H](OC(=O)CCCCCCCCCCCCCCC)CC2(C)C)C(C)(C)C1,.,.,.,.,.,-2%
CCOc1ccc(-c2cc(C(=O)O)c3ccccc3n2)cc1,35µM*,8%,3%,4%,7%,-8%
COC(=O)Cn1c(=NC(=O)c2cc(OC)cc(OC)c2)sc2cc(OC)ccc21,28µM*,-11%,-2%,6%,23%,-2%
COc1ccc(-c2[nH]c(-c3ccccc3)nc2SCC(=O)NC2CCCC2)cc1,22µM*!,6%,-7%[2.36 µM],-12%,-1%,-3%
Cc1cccc(-n2c(N)c(C(=O)NCCN3CCOCC3)c3nc4ccccc4nc32)c1,?,-6%,22%,605%,15%,-3%
COc1ccc(OC)c(CCNC(=O)c2cc3cccc4c3n2CC(C)S4)c1 (stereo not drawn),32µM*,.,.,121%,.,-4%
CCc1c(C2(O)CCCCC2)[nH]c2ncccc12,-4%,10µM*,.,.,.,-2%
CC(=O)c1oc2ccccc2c1N,-17%,-8%,0%,-9%,-1%,-1%
